In PubChem BioAssay (EPA / NIEHS):
Calls of active or inactive are those of the source. How the source made its calls: active means hit-call score of the fitted dose curve at least 0.9, where 1 is the maximum; inactive means score below 0.9.

Legend:
[1] = ATG_CRE_CIS: Attagene CIS-FACTORIAL HepG2 Assay for human cAMP Responsive Element (CRE) binding protein 3 (AID 2282926); conditions: HepG2 CRE cis-reporter, Attagene multiplexed mRNA; actives raise or lower the signal
Summary of the method: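 HepG2 cells transiently transfected with cis-element-driven multiple reporter transcription units; CRE reporter mRNA measured 24 h after dosing by RT-PCR, 6-FAM labelling, HpaI digestion and capillary electrophoresis. Bidirectional fit versus DMSO baseline.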

[2] = target: CCAAT/enhancer-binding protein beta (Homo sapiens) (UniProt P17676); test: ATG_C_EBP_CIS: Attagene CIS-FACTORIAL HepG2 Assay for human CCAAT/Enhancer Binding Protein (C/EBP) beta (AID 2282927); conditions: HepG2 Attagene cis-factorial transcription factor reporter; actives raise or lower the signal
Summary of the method: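 Endogenous transcription factor activity in human liver HepG2 cells is inferred from induction of a CEBPB-linked reporter mRNA. Exposure lasts 24 h; activity is fitted in both directions relative to DMSO.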

[3] = ATG_CMV_CIS: Attagene CIS-FACTORIAL HepG2 Assay for human CMV (Internal Marker) (AID 2282928); conditions: HepG2 CMV promoter reporter, transcription factor profiling; actives raise or lower the signal;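 further: endpoint acts as a background internal control marker rather than a target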
Summary of the method: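 After transient transfection of HepG2 with reporter transcription units driven by cis-regulatory promoters, cells receive test chemical for 24 h. Labeled reporter amplicons, digested with HpaI, are sized and quantified by capillary electrophoresis against DMSO.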

[4] = ATG_DR4_LXR_CIS: Attagene CIS-FACTORIAL HepG2 Assay for human Liver X Receptor (LXR), DR4 submotif (AID 2282929); conditions: HepG2 Attagene DR4 cis-reporter, mRNA transcription; actives raise or lower the signal
Summary of the method: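 Transiently transfected HepG2 liver cells; cis-regulated reporters; 24 h dosing. RT-PCR plus CE read-out of reporter mRNA. DMSO baseline, bidirectional curve fitting.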

[5] = target: Aryl hydrocarbon receptor (Homo sapiens) (UniProt P35869); test: ATG_Ahr_CIS: Attagene CIS-FACTORIAL HepG2 Assay for human Aryl Hydrocarbon Receptor (Ahr) (AID 2282930); conditions: HepG2 AhR cis-factorial reporter transcription; actives raise or lower the signal
Summary of the method: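 Transient MRTU transfection of HepG2 → 24 h compound exposure → total RNA, oligo(dT) RT → PCR, 6-FAM extension, HpaI cut → CE fluorescence. DMSO = baseline; bidirectional curve fit.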

[6] = ATG_AP_1_CIS: Attagene CIS-FACTORIAL HepG2 Assay for human Activator Protein 1 (AP-1) (AID 2282931); conditions: HepG2 Attagene cis-factorial AP-1 reporter mRNA; actives raise or lower the signal
Summary of the method: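 We transfected HepG2 cells transiently with a set of cis-regulated reporter transcription units, dosed them for 24 h, and quantified reporter mRNA via RT-PCR and capillary electrophoresis, scoring gain or loss of signal relative to DMSO.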

[7] = ATG_AP_2_CIS: Attagene CIS-FACTORIAL HepG2 Assay for human Activator Protein 2 (AP-2) (AID 2282932); conditions: HepG2 AP-2 cis-reporter, Attagene transcription factor profiling; actives raise or lower the signal
Summary of the method: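 Step one: transient transfection of HepG2 with reporter transcription units. Step two: 24 h chemical exposure. Step three: RNA extraction, RT-PCR, labelled fragment analysis by capillary electrophoresis; DMSO serves as baseline.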

[8] = ATG_BRE_CIS: Attagene CIS-FACTORIAL HepG2 Assay for human Bone Morphogenetic Protein (BMP) Response Element (BRE) (AID 2282933); conditions: HepG2 BMP response element reporter, Attagene transcription factor profiling; actives raise or lower the signal
Summary of the method: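 After a 24 h chemical treatment, transiently transfected HepG2 cells were lysed for RNA; reporter transcripts were quantified by fluorescent RT-PCR and capillary electrophoresis, normalised to DMSO.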

[9] = target: Retinoic acid receptor alpha (Homo sapiens) (UniProt P10276); test: ATG_DR5_RAR_CIS: Attagene CIS-FACTORIAL HepG2 Assay for human Retinoic Acid Receptor Alpha (RARE), DR5 submotif (AID 2282934); conditions: HepG2 Attagene cis-factorial RARE DR5 reporter, mRNA; actives raise or lower the signal
Summary of the method: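 Transient MRTU transfection of HepG2; 24 h compound treatment; TriZol RNA, oligo(dT) RT, PCR, FAM labelling, capillary electrophoresis. Bidirectional fit vs DMSO. Endogenous TF activity at DR5 RARE.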

[10] = target: Transcription factor E2F1 (Homo sapiens) (UniProt Q01094); test: ATG_E2F_CIS: Attagene CIS-FACTORIAL HepG2 Assay for human E2F Transcription Factor 1 (AID 2282935); conditions: HepG2 Attagene cis-reporter, E2F reporter RNA transcripts; actives raise or lower the signal
Summary of the method: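 Total RNA from 24 h-treated, reporter-transfected HepG2 cells undergoes DNase I treatment, oligo(dT) reverse transcription, PCR and 6-FAM primer extension before capillary electrophoresis.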

CCAAT/enhancer-binding protein beta (Homo sapiens), sequence (P17676 whole entry, looked up): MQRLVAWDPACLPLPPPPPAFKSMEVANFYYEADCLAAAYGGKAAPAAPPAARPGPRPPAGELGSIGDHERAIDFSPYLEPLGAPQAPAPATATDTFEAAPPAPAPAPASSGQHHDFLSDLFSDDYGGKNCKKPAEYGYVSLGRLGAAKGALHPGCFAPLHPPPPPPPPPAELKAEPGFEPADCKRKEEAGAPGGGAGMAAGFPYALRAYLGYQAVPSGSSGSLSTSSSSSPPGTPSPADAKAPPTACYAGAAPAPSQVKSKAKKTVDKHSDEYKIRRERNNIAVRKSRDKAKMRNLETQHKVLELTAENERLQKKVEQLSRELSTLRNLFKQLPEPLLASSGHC
Transcription factor E2F1 (Homo sapiens), sequence (Q01094 whole entry, looked up): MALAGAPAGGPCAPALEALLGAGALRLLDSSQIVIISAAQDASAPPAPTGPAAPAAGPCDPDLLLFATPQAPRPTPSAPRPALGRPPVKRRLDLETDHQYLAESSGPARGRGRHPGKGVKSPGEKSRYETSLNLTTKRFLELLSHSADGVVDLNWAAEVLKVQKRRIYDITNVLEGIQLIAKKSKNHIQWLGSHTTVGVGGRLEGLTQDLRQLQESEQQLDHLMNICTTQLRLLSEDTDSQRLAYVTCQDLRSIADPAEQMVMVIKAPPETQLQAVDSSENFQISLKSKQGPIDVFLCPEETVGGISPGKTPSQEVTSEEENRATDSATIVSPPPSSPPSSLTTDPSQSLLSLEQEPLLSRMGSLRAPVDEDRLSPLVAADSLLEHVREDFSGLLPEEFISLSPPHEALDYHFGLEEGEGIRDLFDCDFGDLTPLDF
Aryl hydrocarbon receptor (Homo sapiens), sequence (P35869 whole entry, looked up): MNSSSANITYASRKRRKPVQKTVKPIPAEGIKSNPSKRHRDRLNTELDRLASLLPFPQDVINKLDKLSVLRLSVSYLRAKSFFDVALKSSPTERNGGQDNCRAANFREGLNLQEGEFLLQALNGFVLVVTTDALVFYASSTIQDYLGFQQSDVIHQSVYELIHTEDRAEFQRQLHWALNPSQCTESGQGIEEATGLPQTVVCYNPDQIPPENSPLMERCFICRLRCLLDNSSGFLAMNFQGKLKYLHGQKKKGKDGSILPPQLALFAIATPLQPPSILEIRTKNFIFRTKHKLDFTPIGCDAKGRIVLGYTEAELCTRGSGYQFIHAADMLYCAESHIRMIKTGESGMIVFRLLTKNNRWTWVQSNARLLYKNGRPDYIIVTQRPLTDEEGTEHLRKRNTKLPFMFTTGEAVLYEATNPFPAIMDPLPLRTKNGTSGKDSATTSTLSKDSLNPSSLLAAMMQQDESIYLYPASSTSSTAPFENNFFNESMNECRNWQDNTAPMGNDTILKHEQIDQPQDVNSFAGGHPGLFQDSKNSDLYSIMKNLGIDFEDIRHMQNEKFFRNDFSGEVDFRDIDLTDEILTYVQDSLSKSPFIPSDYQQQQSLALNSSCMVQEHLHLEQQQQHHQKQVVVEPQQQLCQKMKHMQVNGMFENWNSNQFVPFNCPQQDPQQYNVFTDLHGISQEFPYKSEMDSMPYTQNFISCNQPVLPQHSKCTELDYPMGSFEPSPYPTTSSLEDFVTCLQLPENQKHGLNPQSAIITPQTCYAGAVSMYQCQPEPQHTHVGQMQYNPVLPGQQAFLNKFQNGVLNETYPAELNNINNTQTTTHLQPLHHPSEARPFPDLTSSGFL
Retinoic acid receptor alpha (Homo sapiens), sequence (P10276 whole entry, looked up): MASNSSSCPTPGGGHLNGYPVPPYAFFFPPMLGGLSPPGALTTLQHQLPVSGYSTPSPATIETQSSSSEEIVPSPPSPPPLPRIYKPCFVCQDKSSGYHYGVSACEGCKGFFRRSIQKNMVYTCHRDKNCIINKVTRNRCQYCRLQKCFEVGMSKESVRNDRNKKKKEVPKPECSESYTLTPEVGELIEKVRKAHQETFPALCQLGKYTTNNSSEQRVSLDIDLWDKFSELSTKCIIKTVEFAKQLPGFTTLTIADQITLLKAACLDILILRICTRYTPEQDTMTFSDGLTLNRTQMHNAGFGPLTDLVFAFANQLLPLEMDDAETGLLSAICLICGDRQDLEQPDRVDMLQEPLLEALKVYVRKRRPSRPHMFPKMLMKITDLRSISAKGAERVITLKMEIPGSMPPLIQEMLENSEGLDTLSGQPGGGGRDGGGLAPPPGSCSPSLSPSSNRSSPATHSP

Row | SMILES | outcome [1] | outcome [2] | outcome [3] | outcome [4] | outcome [5] | outcome [6] | outcome [7] | outcome [8] | outcome [9] | outcome [10] | AC50 [5] | AC50 [8] | AC50 [4] | AC50 [3] | AC50 [6] | AC50 [10] | AC50 [2] | AC50 [1]
1 | CN(C)C(=S)SC(=S)N(C)C | inactive | inactive | inactive | inactive | inactive | inactive | inactive | inactive | inactive | inactive |  |  |  |  |  |  |  | 
2 | CC(C)c1ccccc1O | inactive | inactive | inactive | inactive |  | inactive | inactive | inactive | inactive | inactive | 42.9 µM (active) |  |  |  |  |  |  | 
3 | CCCSc1ccc2nc(NC(=O)OC)[nH]c2c1 | inactive | inactive | inactive | inactive | inactive | inactive | inactive | inactive | inactive | inactive |  |  |  |  |  |  |  | 
4 | CC(C)OCCO | inactive | inactive | inactive | inactive | inactive | inactive | inactive | inactive | inactive | inactive |  |  |  |  |  |  |  | 
5 | CC(C)Nc1nc(N)nc(Cl)n1 | inactive | inactive | inactive | inactive | inactive | inactive | inactive | inactive | inactive | inactive |  |  |  |  |  |  |  | 
6 | CS(=O)(=O)c1ccc(C2=C(c3ccccc3)C(=O)OC2)cc1 | inactive | inactive | inactive | inactive |  | inactive | inactive | inactive | inactive | inactive | 0.0408 µM (active) |  |  |  |  |  |  | 
7 | CS(C)=O | inactive | inactive | inactive | inactive | inactive | inactive | inactive | inactive | inactive | inactive |  |  |  |  |  |  |  | 
8 | CCOc1ccc(N=Nc2ccc(C=Cc3ccc(N=Nc4ccc(OCC)cc4)cc3S(=O)(=O)O)c(S(=O)(=O)O)c2)cc1 | inactive | inactive | inactive | inactive |  | inactive | inactive |  | inactive | inactive | 12.2 µM (active) | 7.28 µM (active) |  |  |  |  |  | 
9 | CC/C=C\CC/C=C/CO | inactive | inactive | inactive | inactive | inactive | inactive | inactive | inactive | inactive | inactive |  |  |  |  |  |  |  | 
10 | CCOC(=O)[C@@H](C)Oc1ccc(Oc2nc3ccc(Cl)cc3o2)cc1 | inactive | inactive | inactive |  | inactive | inactive | inactive |  | inactive | inactive |  | 156 µM (active) | 152 µM (active) |  |  |  |  | 
11 | CCCCCCCCC=CCCCCCCCC1=NCCN1CCO | inactive | inactive |  |  | inactive |  | inactive | inactive | inactive |  |  |  | 40.6 µM (active) | 48.2 µM (active) | 100 µM (active) | 26.1 µM (active) |  | 
12 | C=CC(C)C#N (stereo not given) | inactive | inactive | inactive | inactive | inactive | inactive | inactive | inactive | inactive | inactive |  |  |  |  |  |  |  | 
13 | ON=C1CCCCC1 | inactive | inactive | inactive | inactive | inactive | inactive | inactive | inactive | inactive | inactive |  |  |  |  |  |  |  | 
14 | O=c1[nH]c(=O)c2cn[nH]c2[nH]1 | inactive | inactive | inactive | inactive | inactive | inactive | inactive | inactive | inactive | inactive |  |  |  |  |  |  |  | 
15 | CC1=CC[C@@]23C[C@@H]1C(C)(C)[C@@H]2CC[C@H]3C | inactive | inactive | inactive |  | inactive | inactive | inactive | inactive | inactive | inactive |  |  | 165 µM (active) |  |  |  |  | 
16 | CN(c1nccc(=O)[nH]1)C1CCN(c2nc3ccccc3n2Cc2ccc(F)cc2)CC1 | inactive | inactive | inactive | inactive | inactive | inactive | inactive | inactive | inactive | inactive |  |  |  |  |  |  |  | 
17 | Nc1c(Cl)cc(Cl)cc1[N+](=O)[O-] | inactive | inactive |  | inactive | inactive | inactive | inactive | inactive | inactive | inactive |  |  |  | 69.1 µM (active) |  |  |  | 
18 | CCCC1O[C@@H]2C[C@H]3[C@@H]4CCC5=CC(=O)C=C[C@]5(C)[C@H]4[C@@H](O)C[C@]3(C)[C@]2(C(=O)CO)O1 (stereo not given in full) | inactive |  | inactive |  | inactive |  | inactive | inactive | inactive | inactive |  |  | 100 µM (active) |  | 165 µM (active) |  | 56.5 µM (active) | 
19 | CCCCCCCCc1ccc(S(=O)(=O)O)cc1 |  | inactive | inactive |  | inactive | inactive | inactive | inactive | inactive |  |  |  | 42.1 µM (active) |  |  | 155 µM (active) |  | 19.7 µM (active)
20 | C[Si]1(C)O[Si](C)(C)O[Si](C)(C)O1 | inactive | inactive | inactive | inactive | inactive | inactive | inactive | inactive | inactive | inactive |  |  |  |  |  |  |  | 
21 | CCOC(=O)CC(C)O (stereo not given) | inactive | inactive | inactive | inactive | inactive | inactive | inactive | inactive | inactive | inactive |  |  |  |  |  |  |  | 
22 | COc1ccc(N)c([N+](=O)[O-])c1 | inactive | inactive | inactive | inactive | inactive | inactive | inactive | inactive | inactive | inactive |  |  |  |  |  |  |  | 
23 | CCC(C)=O | inactive | inactive | inactive | inactive | inactive | inactive | inactive | inactive | inactive | inactive |  |  |  |  |  |  |  | 
